From PMC7862700, “An all-to-all approach to the identification of sequence-specific readers for epigenetic DNA modifications on cytosine”

What was measured:
Experiment in all cases: DAPPL (digital affinity profiling via proximity ligation, sequencing); 10 mM Tris-HCl pH 7.5, 50 mM NaCl, 1 mM DTT, 4% glycerol, room temperature, 30 min; GST-TFs on glutathione beads, 16-mer random dsDNA library, 0.1% formaldehyde crosslink after washing; high values mean tight binding
Details in all cases: protein: recombinant; tags: N-terminal GST; dsDNA, one strand shown
[1] = target: T1, ERF (Homo sapiens, UniProt P50548 1-548)
T1 sequence: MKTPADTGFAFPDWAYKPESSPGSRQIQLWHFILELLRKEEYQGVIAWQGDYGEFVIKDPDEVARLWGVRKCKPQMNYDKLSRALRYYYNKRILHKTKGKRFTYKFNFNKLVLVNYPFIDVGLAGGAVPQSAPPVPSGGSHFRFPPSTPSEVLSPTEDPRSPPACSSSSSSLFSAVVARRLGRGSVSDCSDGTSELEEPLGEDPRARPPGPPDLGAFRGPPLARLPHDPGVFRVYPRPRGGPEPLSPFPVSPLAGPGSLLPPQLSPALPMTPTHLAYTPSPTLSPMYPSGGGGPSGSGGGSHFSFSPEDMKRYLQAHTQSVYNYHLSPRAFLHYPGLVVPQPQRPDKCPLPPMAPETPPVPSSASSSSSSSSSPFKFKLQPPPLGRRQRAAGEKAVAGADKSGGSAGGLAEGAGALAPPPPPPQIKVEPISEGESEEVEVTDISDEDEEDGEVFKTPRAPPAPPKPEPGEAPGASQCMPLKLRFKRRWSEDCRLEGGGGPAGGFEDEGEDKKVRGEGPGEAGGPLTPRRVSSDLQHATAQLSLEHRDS
Procedure, shortened: (§1)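 Binding signal is defined as a hexamer's read frequency for one factor over its frequency for the tag-only sample. To obtain reads, GST-fused human transcription factors were expressed in yeast, captured on glutathione beads, barcoded with DNA and pooled with that sample. Pools met 200 nmole of a 16-mer random double-stranded DNA library in Tris/NaCl/DTT/glycerol buffer for 30 min at room temperature before washing, 0.1% formaldehyde crosslinking, proximity ligation (BsaI/T4 ligase, 1 h, 37 °C), PCR and Illumina NextSeq500 sequencing.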

[2] = target: T2, ETV3L (Homo sapiens, UniProt Q6ZN32 1-361)
T2 sequence: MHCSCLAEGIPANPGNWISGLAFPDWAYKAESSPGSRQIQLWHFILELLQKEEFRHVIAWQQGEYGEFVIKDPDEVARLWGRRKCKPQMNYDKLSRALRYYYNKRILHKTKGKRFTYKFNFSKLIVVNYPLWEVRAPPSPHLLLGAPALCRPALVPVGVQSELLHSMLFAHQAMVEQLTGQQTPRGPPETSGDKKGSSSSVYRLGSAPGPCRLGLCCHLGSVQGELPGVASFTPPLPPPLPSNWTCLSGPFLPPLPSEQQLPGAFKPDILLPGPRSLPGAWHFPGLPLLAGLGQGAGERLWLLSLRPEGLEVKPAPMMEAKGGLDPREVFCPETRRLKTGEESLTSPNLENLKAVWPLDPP
Procedure, shortened: as §1

[3] = target: T3, ETS2 (Homo sapiens, UniProt P15036 1-469)
T3 sequence: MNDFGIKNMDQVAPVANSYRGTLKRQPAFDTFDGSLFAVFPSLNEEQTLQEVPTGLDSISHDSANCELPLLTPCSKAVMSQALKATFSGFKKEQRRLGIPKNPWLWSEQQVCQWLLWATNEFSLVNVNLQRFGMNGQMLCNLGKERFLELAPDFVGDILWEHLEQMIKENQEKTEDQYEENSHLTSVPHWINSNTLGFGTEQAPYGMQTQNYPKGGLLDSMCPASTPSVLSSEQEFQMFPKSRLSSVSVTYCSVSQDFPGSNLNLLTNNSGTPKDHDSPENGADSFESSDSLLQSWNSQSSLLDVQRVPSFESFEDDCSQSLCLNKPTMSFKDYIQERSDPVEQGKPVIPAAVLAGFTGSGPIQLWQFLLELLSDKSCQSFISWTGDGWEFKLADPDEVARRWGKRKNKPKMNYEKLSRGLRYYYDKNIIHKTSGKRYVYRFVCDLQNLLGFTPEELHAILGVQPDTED
Procedure, shortened: as §1

[4] = target: T4, SPDEF (Homo sapiens, UniProt O95238 1-335)
T4 sequence: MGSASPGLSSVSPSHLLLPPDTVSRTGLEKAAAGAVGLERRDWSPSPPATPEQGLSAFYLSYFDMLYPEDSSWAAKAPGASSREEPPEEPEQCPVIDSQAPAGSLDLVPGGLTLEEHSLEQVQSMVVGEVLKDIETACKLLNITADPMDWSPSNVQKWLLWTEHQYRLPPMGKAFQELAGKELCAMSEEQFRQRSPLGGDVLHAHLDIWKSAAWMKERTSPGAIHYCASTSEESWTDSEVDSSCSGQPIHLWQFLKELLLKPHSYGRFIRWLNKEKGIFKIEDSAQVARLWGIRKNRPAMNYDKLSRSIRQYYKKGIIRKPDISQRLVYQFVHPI
Procedure, shortened: as §1

[5] = target: T5, ETV7 (Homo sapiens, UniProt Q9Y603 1-341)
T5 sequence: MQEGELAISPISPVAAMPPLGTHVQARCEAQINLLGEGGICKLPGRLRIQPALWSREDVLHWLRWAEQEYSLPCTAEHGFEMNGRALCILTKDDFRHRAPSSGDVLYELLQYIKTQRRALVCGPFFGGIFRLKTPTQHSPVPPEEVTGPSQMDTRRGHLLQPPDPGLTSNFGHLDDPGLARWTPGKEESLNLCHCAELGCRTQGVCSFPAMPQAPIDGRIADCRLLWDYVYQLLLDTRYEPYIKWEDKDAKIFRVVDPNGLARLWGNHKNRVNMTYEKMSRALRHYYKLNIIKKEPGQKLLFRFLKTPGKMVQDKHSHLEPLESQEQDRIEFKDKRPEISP
Procedure, shortened: as §1

[6] = target: T6, ELF5 (Homo sapiens, UniProt Q9UKW6-2 1-255)
T6 sequence: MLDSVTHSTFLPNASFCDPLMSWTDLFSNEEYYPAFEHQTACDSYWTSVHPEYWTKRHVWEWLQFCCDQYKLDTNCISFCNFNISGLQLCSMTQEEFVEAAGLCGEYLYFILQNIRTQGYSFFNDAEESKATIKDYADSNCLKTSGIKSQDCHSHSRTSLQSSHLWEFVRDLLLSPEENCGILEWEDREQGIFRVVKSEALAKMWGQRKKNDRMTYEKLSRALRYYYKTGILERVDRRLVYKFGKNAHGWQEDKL
Procedure, shortened: as §1

[7] = target: T7, ETV3 (Homo sapiens, UniProt P41162-2 1-143)
T7 sequence: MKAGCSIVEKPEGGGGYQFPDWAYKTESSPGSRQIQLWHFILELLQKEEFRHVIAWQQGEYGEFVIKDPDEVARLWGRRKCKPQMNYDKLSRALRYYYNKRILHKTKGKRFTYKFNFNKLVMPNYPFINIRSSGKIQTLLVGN
Procedure, shortened: as §1

[8] = target: ETV6 (Homo sapiens, UniProt P41212 1-452)
Sequence of ETV6 (P41212 whole entry): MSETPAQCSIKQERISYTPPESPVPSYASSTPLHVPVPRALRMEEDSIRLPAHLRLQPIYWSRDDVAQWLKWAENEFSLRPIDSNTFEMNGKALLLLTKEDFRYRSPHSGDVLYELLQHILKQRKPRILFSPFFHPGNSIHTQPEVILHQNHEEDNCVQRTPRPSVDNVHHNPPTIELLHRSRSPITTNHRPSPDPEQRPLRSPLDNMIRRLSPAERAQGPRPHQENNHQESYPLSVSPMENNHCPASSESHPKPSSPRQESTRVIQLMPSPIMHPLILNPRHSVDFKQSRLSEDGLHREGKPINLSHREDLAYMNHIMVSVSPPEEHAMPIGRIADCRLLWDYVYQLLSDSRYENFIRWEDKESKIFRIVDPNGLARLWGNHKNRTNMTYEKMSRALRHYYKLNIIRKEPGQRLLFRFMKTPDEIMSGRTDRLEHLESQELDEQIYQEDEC
Procedure, shortened: as §1

With GACATT as the sequence, how does the binding signal [1] read?
Its binding signal is 1.22 fold enrichment (6-mer frequency, TF over GST control).

What about the binding signal [2] of the same sequence?
The binding signal was 1.17 fold enrichment (6-mer frequency, TF over GST control).

What about the binding signal [3] of the same sequence?
The binding signal was 1.11 fold enrichment (6-mer frequency, TF over GST control).

What about the binding signal [4] of the same sequence?
The binding signal was 1.13 fold enrichment (6-mer frequency, TF over GST control).

And the binding signal [5]?
Its binding signal is 1.07 fold enrichment (6-mer frequency, TF over GST control).

And the binding signal [6]?
Its binding signal is 1.17 fold enrichment (6-mer frequency, TF over GST control).

And the binding signal [7]?
The binding signal was 1.21 fold enrichment (6-mer frequency, TF over GST control).

What about the binding signal [8] of the same sequence?
Its binding signal is 1.26 fold enrichment (6-mer frequency, TF over GST control).

How did the binding signal [1] turn out when TGTACG was run?
Its binding signal is 1.14 fold enrichment (6-mer frequency, TF over GST control).

And the binding signal [2]?
Its binding signal is 1.2 fold enrichment (6-mer frequency, TF over GST control).

What about the binding signal [3] of the same sequence?
Its binding signal is 1.17 fold enrichment (6-mer frequency, TF over GST control).

And the binding signal [4]?
The binding signal was 1.29 fold enrichment (6-mer frequency, TF over GST control).

And the binding signal [5]?
The binding signal was 1.09 fold enrichment (6-mer frequency, TF over GST control).

What about the binding signal [6] of the same sequence?
Its binding signal is 1.14 fold enrichment (6-mer frequency, TF over GST control).

What about the binding signal [7] of the same sequence?
Its binding signal is 1.1 fold enrichment (6-mer frequency, TF over GST control).

And the binding signal [8]?
Its binding signal is 1.18 fold enrichment (6-mer frequency, TF over GST control).

What does the source list for TAGCGG?
binding signal [1]: 1.1 fold enrichment (6-mer frequency, TF over GST control); binding signal [2]: 1.12 fold enrichment (6-mer frequency, TF over GST control); binding signal [3]: 1.13 fold enrichment (6-mer frequency, TF over GST control); binding signal [4]: 1.1 fold enrichment (6-mer frequency, TF over GST control); binding signal [5]: 1.12 fold enrichment (6-mer frequency, TF over GST control); binding signal [6]: 1.12 fold enrichment (6-mer frequency, TF over GST control); binding signal [7]: 1.09 fold enrichment (6-mer frequency, TF over GST control); binding signal [8]: 1.12 fold enrichment (6-mer frequency, TF over GST control)

How did the binding signal [1] turn out when TTAGCG was run?
The binding signal was 1.05 fold enrichment (6-mer frequency, TF over GST control).

What about the binding signal [2] of the same sequence?
Its binding signal is 1.06 fold enrichment (6-mer frequency, TF over GST control).

What about the binding signal [3] of the same sequence?
Its binding signal is 1.06 fold enrichment (6-mer frequency, TF over GST control).

And the binding signal [4]?
The binding signal was 1.04 fold enrichment (6-mer frequency, TF over GST control).

And the binding signal [5]?
Its binding signal is 1.11 fold enrichment (6-mer frequency, TF over GST control).

What about the binding signal [6] of the same sequence?
Its binding signal is 1.02 fold enrichment (6-mer frequency, TF over GST control).

What about the binding signal [7] of the same sequence?
The binding signal was 1.03 fold enrichment (6-mer frequency, TF over GST control).

And the binding signal [8]?
Its binding signal is 1.04 fold enrichment (6-mer frequency, TF over GST control).

How did the binding signal [1] turn out when ACTGCG was run?
Its binding signal is 1.26 fold enrichment (6-mer frequency, TF over GST control).

What about the binding signal [2] of the same sequence?
Its binding signal is 1.26 fold enrichment (6-mer frequency, TF over GST control).

What about the binding signal [3] of the same sequence?
Its binding signal is 1.35 fold enrichment (6-mer frequency, TF over GST control).

And the binding signal [4]?
Its binding signal is 1.24 fold enrichment (6-mer frequency, TF over GST control).

What about the binding signal [5] of the same sequence?
The binding signal was 1.21 fold enrichment (6-mer frequency, TF over GST control).

What about the binding signal [6] of the same sequence?
Its binding signal is 1.25 fold enrichment (6-mer frequency, TF over GST control).

And the binding signal [7]?
Its binding signal is 1.25 fold enrichment (6-mer frequency, TF over GST control).

What about the binding signal [8] of the same sequence?
The binding signal was 1.18 fold enrichment (6-mer frequency, TF over GST control).

Which results are given for CTTACC?
binding signal [1]: 1.19 fold enrichment (6-mer frequency, TF over GST control); binding signal [2]: 1.16 fold enrichment (6-mer frequency, TF over GST control); binding signal [3]: 1.29 fold enrichment (6-mer frequency, TF over GST control); binding signal [4]: 1.39 fold enrichment (6-mer frequency, TF over GST control); binding signal [5]: 1.29 fold enrichment (6-mer frequency, TF over GST control); binding signal [6]: 1.39 fold enrichment (6-mer frequency, TF over GST control); binding signal [7]: 1.22 fold enrichment (6-mer frequency, TF over GST control); binding signal [8]: 1.19 fold enrichment (6-mer frequency, TF over GST control)

CGTCCT was tested. Which binding signal [1] did it give?
Its binding signal is 1.41 fold enrichment (6-mer frequency, TF over GST control).

And the binding signal [2]?
The binding signal was 1.31 fold enrichment (6-mer frequency, TF over GST control).

What about the binding signal [3] of the same sequence?
The binding signal was 1.28 fold enrichment (6-mer frequency, TF over GST control).

What about the binding signal [4] of the same sequence?
The binding signal was 1.56 fold enrichment (6-mer frequency, TF over GST control).

What about the binding signal [5] of the same sequence?
Its binding signal is 1.45 fold enrichment (6-mer frequency, TF over GST control).

And the binding signal [6]?
Its binding signal is 1.56 fold enrichment (6-mer frequency, TF over GST control).

And the binding signal [7]?
Its binding signal is 1.53 fold enrichment (6-mer frequency, TF over GST control).

And the binding signal [8]?
Its binding signal is 1.47 fold enrichment (6-mer frequency, TF over GST control).

For CCGGGT, which binding signal [1] is on record?
Its binding signal is 1.1 fold enrichment (6-mer frequency, TF over GST control).

What about the binding signal [2] of the same sequence?
The binding signal was 1.04 fold enrichment (6-mer frequency, TF over GST control).

What about the binding signal [3] of the same sequence?
The binding signal was 1.24 fold enrichment (6-mer frequency, TF over GST control).

What about the binding signal [4] of the same sequence?
Its binding signal is 1.79 fold enrichment (6-mer frequency, TF over GST control).

And the binding signal [5]?
Its binding signal is 1.13 fold enrichment (6-mer frequency, TF over GST control).

What about the binding signal [6] of the same sequence?
The binding signal was 1.55 fold enrichment (6-mer frequency, TF over GST control).

And the binding signal [7]?
Its binding signal is 1.21 fold enrichment (6-mer frequency, TF over GST control).

And the binding signal [8]?
The binding signal was 1.21 fold enrichment (6-mer frequency, TF over GST control).

Which results are given for GCTACC?
binding signal [1]: 1.31 fold enrichment (6-mer frequency, TF over GST control); binding signal [2]: 1.15 fold enrichment (6-mer frequency, TF over GST control); binding signal [3]: 1.22 fold enrichment (6-mer frequency, TF over GST control); binding signal [4]: 1.22 fold enrichment (6-mer frequency, TF over GST control); binding signal [5]: 1.27 fold enrichment (6-mer frequency, TF over GST control); binding signal [6]: 1.24 fold enrichment (6-mer frequency, TF over GST control); binding signal [7]: 1.24 fold enrichment (6-mer frequency, TF over GST control); binding signal [8]: 1.16 fold enrichment (6-mer frequency, TF over GST control)
